Counter-ions that a name gives are not always drawn. ± gives the standard deviation.

The subject of the experiment is Jurkat. Kind of experiment: mean cell size (FSC-A) relative to DMSO control (fraction of control); higher = larger cells. To be noted: 48 h. The gist of the method: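 Jurkat cells at 600 cells/µl were incubated for 1 h and then treated for 48h with the Enzo Screen-Well FDA Approved Drug Library v2.0 at 25µM, with DMSO at 0.9% (v/v) final. Compounds that reduced counts below 20% of controls were retested in 10-fold dilutions down to 25nM. Cell count and mean cell size, taken as forward scatter area, were measured by flow cytometry relative to solvent-only controls. Each plate carried 6-12 controls, and values are means of 3 biological replicates.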
Regarding `CNCCC(Oc1ccc(C(F)(F)F)cc1)c1ccccc1` (stereo unspecified) [Fluoxetine·HCl] (concentration: 25 µM), the mean cell size amounted to 0.992 ± 0.039.

Consider `CC(CN(C)C)CN1c2ccccc2CCc2ccccc21` (stereo unspecified) [Trimipramine Maleate] (concentration: 25 µM), for which the mean cell size was 1.02 ± 0.022. The molecule `Nc1nc(NC2CC2)c2ncn([C@H]3C=C[C@@H](CO)C3)c2n1` [Abacavir Sulfate] (concentration: 25 µM) gave a mean cell size of 1.1 ± 0.033. Under `Nc1c2c(nc3ccccc13)CCCC2` [Tacrine·HCl] (concentration: 25 µM) stands 0.9808 ± 0.0065. Under `COc1cc2nc(N3CCN(C(=O)C4COc5ccccc5O4)CC3)nc(N)c2cc1OC` (stereo unspecified) [Doxazosin Mesylate] (concentration: 2.5 µM) stands 1.01 ± 0.011; under `C[C@@H]1C/C=C/C=C/C=C/C=C/[C@H](O[C@@H]2O[C@H](C)[C@@H](O)[C@H](N)[C@@H]2O)C[C@@H]2O[C@](O)(C[C@@H](O)C[C@H]3O[C@@H]3/C=C/C(=O)O1)C[C@H](O)[C@H]2C(=O)O` [Natamycin] (concentration: 25 µM), 0.951 ± 0.015. The figure for `CCC(=O)O[C@]1(C(=O)SCF)[C@H](C)C[C@H]2[C@@H]3C[C@H](F)C4=CC(=O)C=C[C@]4(C)[C@@]3(F)[C@@H](O)C[C@@]21C` [Fluticasone Propionate] (concentration: 25 µM) is 0.967 ± 0.015. As for `CCCCCCCCc1ccc(CCC(N)(CO)CO)cc1` [Fingolimod] (concentration: 25 µM), the mean cell size came to 1.03 ± 0.035.

Regarding `CC(=O)Nc1c(I)c(NC(C)=O)c(I)c(C(=O)O)c1I` [Diatrizoate Meglumine] (concentration: 25 µM), the mean cell size stood at 0.99 ± 0.021. The figure for `CCN1CCN(C(=O)N[C@@H](C(=O)N[C@@H]2C(=O)N3[C@@H]2SC(C)(C)[C@@H]3C(=O)O)c2ccccc2)C(=O)C1=O` [Piperacillin] (concentration: 25 µM) is 1 ± 0.015; for `Nc1nc2ccc(OC(F)(F)F)cc2s1` [Riluzole·HCl] (concentration: 2.5 µM) it is 1.01 ± 0.028. In the case of `Cc1ccccc1C(OCCN(C)C)c1ccccc1` (stereo unspecified) [Orphenadrine Citrate] (concentration: 25 µM), the mean cell size turned out to be 0.975 ± 0.056. As for `O=C1CN(/N=C/c2ccc([N+](=O)[O-])o2)C(=O)N1` [Nitrofurantoin] (concentration: 2.5 µM), the mean cell size is 0.955 ± 0.019. The figure for `CCN(CC)CCCC(C)Nc1ccnc2cc(Cl)ccc12` (stereo unspecified) [Chloroquine Diphosphate] (concentration: 25 µM) is 0.947 ± 0.025. Under `CC(CCc1ccc(O)cc1)NCCc1ccc(O)c(O)c1` (stereo unspecified) [Dobutamine·HCl] (concentration: 25 µM) stands 0.952 ± 0.042. Under `CCCCS(=O)(=O)N[C@@H](Cc1ccc(OCCCCC2CCNCC2)cc1)C(=O)O` [Tirofiban·HCl] (concentration: 25 µM) stands 0.937 ± 0.023; under `CCOc1cc(CC(=O)N[C@@H](CC(C)C)c2ccccc2N2CCCCC2)ccc1C(=O)O` [Repaglinide] (concentration: 25 µM), 1.03 ± 0.022; under `CN1CCN(C2=Nc3ccccc3Oc3ccc(Cl)cc32)CC1` [Loxapine Succinate] (concentration: 25 µM), 0.908 ± 0.024. The molecule `CC(C(=O)O)c1cccc(C(=O)c2ccccc2)c1` (stereo unspecified) [Ketoprofen] (concentration: 25 µM) came in with a mean cell size of 0.929 ± 0.0063. Under `NCc1ccc(S(N)(=O)=O)cc1` [Mafenide·HCl] (concentration: 25 µM) stands 0.92 ± 0.056; under `Clc1ccc(CCC(Cn2ccnc2)Sc2c(Cl)cccc2Cl)cc1` (stereo unspecified) [Butoconazole Nitrate] (concentration: 25 µM), 0.953 ± 0.05. The figure for `CNS(=O)(=O)CCc1ccc2[nH]cc(C3CCN(C)CC3)c2c1` [Naratriptan·HCl] (concentration: 25 µM) is 0.95 ± 0.019. Under `O=C(CCCN1CC=C(n2c(=O)[nH]c3ccccc32)CC1)c1ccc(F)cc1` [Droperidol] (concentration: 25 µM) stands 0.962 ± 0.032; under `CC1(C)S[C@@H]2[C@H](NC(=O)[C@H](N)c3ccc(O)cc3)C(=O)N2[C@H]1C(=O)O` [Amoxicillin] (concentration: 25 µM), 0.988 ± 0.012. Take `CC(C)(C#N)c1cc(Cn2cncn2)cc(C(C)(C)C#N)c1` [Anastrozole] (concentration: 25 µM): the mean cell size was found to be 0.98 ± 0.021.

Consider `CC(C)(C(=O)O)c1ccc(C(O)CCCN2CCC(C(O)(c3ccccc3)c3ccccc3)CC2)cc1` (stereo unspecified) [Fexofenadine·HCl] (concentration: 25 µM), for which the mean cell size amounted to 0.996 ± 0.041.

These data come from the supplement of paper PMC4709259.
